Experimental data taken from PubChem BioAssay AID493194 (Broad Institute, 2011).
Results with a measured potency or affinity are listed apart. Records with an inconclusive call do not appear.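 How the source made its calls: active means a valid curve of falling signal whose half-effect concentration is at most ten times the top tested dose; inconclusive means flat curve at 30 to 70% inhibition, or poor fit; inactive means signal rise, flat within 30%, or potency beyond limit.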

Biological target: Scavenger receptor class B member 1 (Mus musculus) (UniProt Q61009)
Sequence (Q61009 whole entry, looked up): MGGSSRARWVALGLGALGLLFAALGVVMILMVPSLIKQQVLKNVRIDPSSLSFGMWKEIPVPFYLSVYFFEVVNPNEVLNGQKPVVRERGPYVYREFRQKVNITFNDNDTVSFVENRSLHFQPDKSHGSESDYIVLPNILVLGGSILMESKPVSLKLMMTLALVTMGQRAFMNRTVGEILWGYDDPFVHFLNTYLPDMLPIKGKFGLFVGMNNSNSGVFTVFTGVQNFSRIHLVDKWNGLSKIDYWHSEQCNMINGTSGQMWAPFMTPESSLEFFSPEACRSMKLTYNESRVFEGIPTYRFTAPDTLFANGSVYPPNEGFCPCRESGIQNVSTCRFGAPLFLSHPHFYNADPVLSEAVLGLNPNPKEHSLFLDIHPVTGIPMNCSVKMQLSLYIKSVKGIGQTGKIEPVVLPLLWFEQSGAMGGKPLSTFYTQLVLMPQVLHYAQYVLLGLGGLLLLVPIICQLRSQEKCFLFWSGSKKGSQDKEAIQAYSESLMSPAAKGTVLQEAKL
Experiment: inhibitors of SR-BI mediated HDL lipid uptake, dose response, ldlA[mSR-BI] cells, fluorescence, cherry pick (AID 493194);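 further: CHO cells lacking LDL receptor and overexpressing mouse SR-BI; cellular uptake of fluorescently labeled HDL measured as cell fluorescence; 0% = median of neutral control wells and -100% = median of positive control wells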
Settings: CHO ldlA[mSR-BI] DiI-HDL uptake fluorescence, 3 h; series mostly up to 35 µM; activity change, negative = inhibition: at the top concentration

Activity change, negative = inhibition, inactive:
COc1ccc(OC)c(NC(=O)CCC(=O)N(Cc2ccc(OC)c(OC)c2)c2nccs2)c1 -22.8%
Cc1ccc(/C=C/C(=O)Nc2sc3c(c2C#N)CCCC3)o1 -15%
Cc1ccc(-c2nn(-c3ccccc3)cc2/C=C/C(=O)OCC(=O)NC2CC2)o1 -29.3%
CCCc1cc(-c2[nH]ncc2-c2ccc(C(=O)OCC)o2)c(O)cc1O 46.8%
CC(=O)Nc1cc(NC(C)=O)cc(C(=O)OCC(=O)N(c2ccccc2)C2CCS(=O)(=O)C2)c1 (stereo not drawn) 29%
COc1ccc(-c2nc(CN3CCN(c4ncnc5ccccc45)CC3)c(C)o2)c(OC)c1 0.707%
CN(C(=O)COC(=O)c1c[nH]c(=O)[nH]c1=O)C1CCCCC1 50.6%
COc1ccc(C2/C=C\CN(S(=O)(=O)c3ccc(C)cc3)CC(=O)N2Cc2ccc(F)cc2)cc1 (stereo not drawn) -5.93%
COc1cc2c(cc1OC)-c1cc(OCc3ccccc3Cl)nc(=O)n1CC2 3.79%
CN(C(=O)COC(=O)CCc1c[nH]c2ccccc12)c1ccccc1 66.7%
CCOc1ccccc1NC(=O)N1C2CCCC1CC(NC(=O)C1CC1)C2 (stereo not drawn) 31.7%
Cc1sc(NC(=O)c2cccc([N+](=O)[O-])c2)c(C(N)=O)c1-c1ccc(C(C)(C)C)cc1 -34.7%
Cc1cc(C)c(C)c(S(=O)(=O)N2CCN(CC(=O)NC(=O)NCc3ccccc3)CC2)c1C -0.05%
COc1cc(/C=C/C(=O)Nc2cccc(S(=O)(=O)NC3=NCCCCC3)c2)ccc1OCC#N -16.7%
COc1ccc(N2CC(C(=O)NCCC3=CCCCC3)CC2=O)c(OC)c1 (stereo not drawn) -27.6%
Cc1c(C(=O)CN2CCCC(C)(C)C2)c2ccccc2n1C 34.2%
CCOc1ccc(C(=O)Nc2ccc(S(=O)(=O)N3C[C@@H]4C[C@@H](C3)c3cccc(=O)n3C4)cc2)cc1 -16.8%
Cc1ccc(S(=O)(=O)N2CCC(C(=O)NNC(=O)c3cccnc3)CC2)cc1 -4.61%
COc1ccc(CCC(=O)Nc2ccc(-c3noc(-c4ccc(OC)c(OC)c4)n3)cc2)cc1 -4.83%
COc1cc(/C=C/C(=O)OCC(=O)c2ccc[nH]2)cc(OC)c1OC -21.2%
Cc1ccc(S(=O)(=O)NCc2ccc(C(=O)NCCc3ccc(S(N)(=O)=O)cc3)cc2)cc1 -30.5%
CCC(=O)Nc1ccc(Cl)c(NC(=O)c2cccc(OC)c2)c1 0.316%
Cc1nn(Cc2ccccc2)c(C)c1NC(=O)c1cc2nc(-c3ccco3)cc(C(F)(F)F)n2n1 -9.64%
COc1ccc(C2/C=C\CN(S(=O)(=O)c3ccc4ccccc4c3)CC(=O)N2Cc2ccc(F)cc2)cc1 (stereo not drawn) 54.8%
Cc1ccc(NC(=O)CSc2nnc([C@H](C)NC(=O)OC(C)(C)C)o2)c(C)c1 -7.58%
O=C(Nc1cccc(-c2csc(Nc3ccc(Cl)cc3)n2)c1)c1cccc(C(F)(F)F)c1 -46.5%
CCOCCOC(=O)c1[nH]c2c(c1C)C(=O)CC(c1cccs1)C2 (stereo not drawn) -16.7%
Cc1ccccc1-c1cc(C(=O)NCc2cccc(Br)c2)nn1CC1CC(c2cccc([N+](=O)[O-])c2)=NO1 (stereo not drawn) 17.5%
CNc1cnn(-c2ccc(C)cc2)c(=O)c1Sc1ccc(C)cc1 36%
COc1ccc(CN2CCN(C(=O)c3ccc(S(=O)(=O)NCc4ccco4)cc3)CC2)cc1 -6.51%
O=C1C2CCCN2C(=O)N1CCCN1CCN(c2ccc([N+](=O)[O-])cc2)CC1 (stereo not drawn) 8.25%
O=C(Nc1cccc(Cl)c1)Nc1sccc1-c1nc2ccccc2s1 -30.2%
CCOC(=O)CSc1c(-c2ccc(Cl)cc2)[nH]c2ccccc12 7.74%
CCCCC(=O)Nc1nc(C)c(-c2csc(Nc3ccc(Cl)cc3)n2)s1 4.32%
COc1ccc(-c2csc(N3CCN(c4cc(C)nc5ccccc45)CC3)n2)cc1OC -1.93%
CCCOC1CCCN(C(=O)c2cc(COc3cncc(Cl)c3)on2)C1 (stereo not drawn) 27.2%
CCOC(=O)c1[nH]c2c(c1C)C(=O)CC(c1ccc(F)cc1)C2 (stereo not drawn) 13.8%
Cn1c(-c2ccsc2)c(-c2cccs2)c2cc(-c3ccc4cc[nH]c4c3)ccc21 -34.9%
